# ± gives the standard deviation of the averaged measurements.
# Key:
# DLD1 [1] = experiment: cell viability (CellTiter-Glo) relative to plate median (fraction of plate median); higher = more viable cells; details: 5 µM; treatment time 24 h; reporter: 7TFP
# Summary of the method: (§1)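 Colorectal cancer lines with stably integrated lentiviral TCF/Wnt firefly luciferase reporters received library compounds at a final 5 µM, 24 h after seeding into 384-well plates, for a 24 h exposure. Reported figures are plate-median-normalised firefly luciferase or CellTiterGlo luminescence per well. They average two independent replicates.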
# HCT116 [2] = experiment: as above; details: 5 µM; treatment time 24 h; reporter: TCF4/Wnt
# Summary of the method: as §1
# SW480 [3] = experiment: as above; details: 5 µM; treatment time 24 h; reporter: 7TFP
# Summary of the method: as §1
# DLD1 [4] = experiment: TCF/Wnt firefly luciferase reporter signal relative to plate median (fraction of plate median); higher = higher Wnt reporter signal; details: 5 µM; treatment time 24 h; reporter: 7TFP
# Summary of the method: as §1
# SW480 [5] = experiment: as above; details: 5 µM; treatment time 24 h; reporter: 7TFP
# Summary of the method: as §1
# DLD1 [6] = experiment: cell viability (CellTiter-Glo) relative to plate median (fraction of plate median); higher = more viable cells; details: 10 µM, treatment time 24 h
# Summary of the method: (§2)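 Each value averages two independent replicates in which the well signal was normalised to the plate median (webcellHTS2, additive, without log transformation). The signal was firefly luciferase or CellTiterGlo luminescence, read on parallel plates with a Tecan F500. The cells were colorectal cancer lines with stable lentiviral TCF/Wnt firefly luciferase reporters in 384-well plates, dosed 24 h after seeding with kinase inhibitor library compounds at a final 10 µM for 24 h.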
# HCT116 [7] = experiment: as above; details: 10 µM; treatment time 24 h; reporter: TCF4/Wnt
# Summary of the method: as §2
# SW480 [8] = experiment: as above; details: 10 µM; treatment time 24 h; reporter: 7TFP
# Summary of the method: as §2
# DLD1 [9] = experiment: TCF/Wnt firefly luciferase reporter signal relative to plate median (fraction of plate median); higher = higher Wnt reporter signal; details: 10 µM, treatment time 24 h
# Summary of the method: as §2
# HCT116 [10] = experiment: as above; details: 10 µM; treatment time 24 h; reporter: TCF4/Wnt
# Summary of the method: as §2
# SW480 [11] = experiment: as above; details: 10 µM; treatment time 24 h; reporter: 7TFP
# Summary of the method: as §2
smiles,measurement,setting,value
C=C1[C@H]2CC[C@@]3(C)[C@H](c4ccoc4)OC(=O)C[C@]13O[C@H]1C[C@H](O)C(C)(C)[C@H](CC(=O)OC)[C@]12C [3-DEOXY-3beta-HYDROXYANGOLENSIC ACID METHYL ESTER],cell viability,DLD1 [1],1.01 ± 0.061
same,cell viability,HCT116 [2],0.958 ± 0.1
same,cell viability,SW480 [3],1.05 ± 0.11
same,TCF/Wnt firefly luciferase reporter signal,DLD1 [4],1.06 ± 0.05
same,TCF/Wnt firefly luciferase reporter signal,SW480 [5],0.952 ± 0.035
C#C[C@]1(OC(C)=O)CC[C@H]2[C@@H]3CCC4=CC(=O)CC[C@@H]4[C@H]3CC[C@@]21C,cell viability,DLD1 [1],0.87 ± 0.018
same,cell viability,HCT116 [2],0.964 ± 0.094
same,cell viability,SW480 [3],0.973 ± 0.052
same,TCF/Wnt firefly luciferase reporter signal,DLD1 [4],0.925 ± 0.022
same,TCF/Wnt firefly luciferase reporter signal,SW480 [5],0.768 ± 0.023
CN1CCC(=C2c3ccccc3Sc3ccccc32)CC1,cell viability,DLD1 [1],1.004 ± 0.0092
same,cell viability,HCT116 [2],0.913 ± 0.032
same,cell viability,SW480 [3],1.03 ± 0.059
same,TCF/Wnt firefly luciferase reporter signal,DLD1 [4],0.874 ± 0.026
same,TCF/Wnt firefly luciferase reporter signal,SW480 [5],0.944 ± 0.071
Oc1cccc(-c2nc(N3CCOCC3)c3oc4ncccc4c3n2)c1,cell viability,DLD1 [6]; reporter: 7TFP,0.906 ± 0.036
same,cell viability,DLD1 [6]; reporter: TCF4/Wnt,0.917 ± 0.038
same,cell viability,HCT116 [7],0.862 ± 0.15
same,cell viability,SW480 [8],1.12 ± 0.05
same,TCF/Wnt firefly luciferase reporter signal,DLD1 [9]; reporter: 7TFP,0.717 ± 0.061
same,TCF/Wnt firefly luciferase reporter signal,DLD1 [9]; reporter: TCF4/Wnt,0.954 ± 0.093
same,TCF/Wnt firefly luciferase reporter signal,HCT116 [10],0.869 ± 0.012
same,TCF/Wnt firefly luciferase reporter signal,SW480 [11],1.1 ± 0.24
Clc1ccc(CSC(Cn2ccnc2)c2ccc(Cl)cc2Cl)cc1 (stereo not drawn),cell viability,DLD1 [1],1.01 ± 0.015
same,cell viability,HCT116 [2],0.932 ± 0.14
same,cell viability,SW480 [3],0.954 ± 0.11
same,TCF/Wnt firefly luciferase reporter signal,DLD1 [4],0.88 ± 0.035
same,TCF/Wnt firefly luciferase reporter signal,SW480 [5],0.952 ± 0.036
Nc1cccc(-c2cc3c(Oc4cccc(O)c4)ncnc3[nH]2)c1,cell viability,DLD1 [6]; reporter: 7TFP,1.17 ± 0.085
same,cell viability,DLD1 [6]; reporter: TCF4/Wnt,1.06 ± 0.078
same,cell viability,HCT116 [7],1.05 ± 0.028
same,cell viability,SW480 [8],0.92 ± 0.018
same,TCF/Wnt firefly luciferase reporter signal,DLD1 [9]; reporter: 7TFP,0.961 ± 0.098
same,TCF/Wnt firefly luciferase reporter signal,DLD1 [9]; reporter: TCF4/Wnt,1.01 ± 0.014
same,TCF/Wnt firefly luciferase reporter signal,HCT116 [10],1.28 ± 0.085
same,TCF/Wnt firefly luciferase reporter signal,SW480 [11],0.966 ± 0.04
O=c1cc(-c2cccc(O)c2)oc2ccc(O)cc12,cell viability,DLD1 [1],1.05 ± 0.09
same,cell viability,HCT116 [2],0.98 ± 0.0057
same,cell viability,SW480 [3],1 ± 0.036
same,TCF/Wnt firefly luciferase reporter signal,DLD1 [4],1.19 ± 0.16
same,TCF/Wnt firefly luciferase reporter signal,SW480 [5],1.19 ± 0.14
CN1C2CCC1CC(OC(=O)C(O)c1ccccc1)C2 (stereo not drawn),TCF/Wnt firefly luciferase reporter signal,DLD1 [4],1.05 ± 0.042
same,TCF/Wnt firefly luciferase reporter signal,SW480 [5],1.12 ± 0.021
CC1(C)C(O[C@@H]2OC[C@@H](O)[C@H](O)[C@H]2O)CC[C@]23CC24CC[C@]2(C)[C@@H]([C@@]5(C)CC[C@@H](C(C)(C)O)O5)[C@H](O)C[C@@]2(C)C4C[C@@H](O[C@@H]2O[C@H](CO)[C@@H](O)[C@H](O)[C@H]2O)C13 (stereo partly drawn),cell viability,DLD1 [1],0.987 ± 0.033
same,cell viability,HCT116 [2],0.961 ± 0.016
same,cell viability,SW480 [3],0.9815 ± 0.0064
same,TCF/Wnt firefly luciferase reporter signal,DLD1 [4],1 ± 0.011
same,TCF/Wnt firefly luciferase reporter signal,SW480 [5],1.075 ± 0.0071
OC[C@H]1O[C@@](CO)(O[C@H]2O[C@H](CO)[C@@H](O)[C@H](O)[C@H]2O)[C@@H](O[C@H]2O[C@H](CO)[C@@H](O)[C@H](O)[C@H]2O)[C@@H]1O,cell viability,DLD1 [1],1.01 ± 0.047
same,cell viability,HCT116 [2],1.05 ± 0.014
same,cell viability,SW480 [3],1 ± 0.025
same,TCF/Wnt firefly luciferase reporter signal,DLD1 [4],0.9905 ± 0.0078
same,TCF/Wnt firefly luciferase reporter signal,SW480 [5],0.989 ± 0.073
COc1ccc2c(c1)OC[C@@H](Cc1ccc(OC)c(OC)c1)[C@@H]2O,cell viability,DLD1 [1],1.03
same,cell viability,HCT116 [2],1.02 ± 0.12
same,cell viability,SW480 [3],0.963 ± 0.034
same,TCF/Wnt firefly luciferase reporter signal,DLD1 [4],1 ± 0.015
same,TCF/Wnt firefly luciferase reporter signal,SW480 [5],0.973 ± 0.081
NC12CC3CC(CC(C3)C1)C2,cell viability,DLD1 [1],0.979 ± 0.028
same,cell viability,HCT116 [2],0.944 ± 0.058
same,cell viability,SW480 [3],1.04 ± 0.021
same,TCF/Wnt firefly luciferase reporter signal,DLD1 [4],0.908 ± 0.34
same,TCF/Wnt firefly luciferase reporter signal,SW480 [5],1.025 ± 0.0071
OC[C@H]1O[C@@H](Oc2ccc(O)cc2)[C@H](O)[C@@H](O)[C@@H]1O,cell viability,DLD1 [1],0.965 ± 0.04
same,cell viability,HCT116 [2],0.989 ± 0.072
same,cell viability,SW480 [3],0.936 ± 0.018
same,TCF/Wnt firefly luciferase reporter signal,DLD1 [4],0.963 ± 0.095
same,TCF/Wnt firefly luciferase reporter signal,SW480 [5],0.975 ± 0.033
CC[C@H]1OC(=O)C[C@@H](O)[C@H](C)[C@@H](O[C@@H]2O[C@H](C)[C@@H](O)[C@H](N(C)C)[C@H]2O)[C@@H](CCN2C[C@H](C)C[C@H](C)C2)C[C@@H](C)C(=O)/C=C/C(C)=C/[C@@H]1CO[C@@H]1O[C@H](C)[C@@H](O)[C@@H](OC)[C@H]1OC,cell viability,DLD1 [1],0.981 ± 0.041
same,cell viability,HCT116 [2],1.1 ± 0.05
same,cell viability,SW480 [3],0.972 ± 0.021
same,TCF/Wnt firefly luciferase reporter signal,DLD1 [4],1.02 ± 0.077
same,TCF/Wnt firefly luciferase reporter signal,SW480 [5],1.09 ± 0.064
